# In ChEMBL document CHEMBL3988442, “University of Dundee, Small-Polar-MMV Screening Library” (2021):
# Target: T1, Methionyl-tRNA synthetase, putative (Leishmania donovani (strain BPK282A1)) (UniProt E9BF75)
# T1 sequence (whole entry): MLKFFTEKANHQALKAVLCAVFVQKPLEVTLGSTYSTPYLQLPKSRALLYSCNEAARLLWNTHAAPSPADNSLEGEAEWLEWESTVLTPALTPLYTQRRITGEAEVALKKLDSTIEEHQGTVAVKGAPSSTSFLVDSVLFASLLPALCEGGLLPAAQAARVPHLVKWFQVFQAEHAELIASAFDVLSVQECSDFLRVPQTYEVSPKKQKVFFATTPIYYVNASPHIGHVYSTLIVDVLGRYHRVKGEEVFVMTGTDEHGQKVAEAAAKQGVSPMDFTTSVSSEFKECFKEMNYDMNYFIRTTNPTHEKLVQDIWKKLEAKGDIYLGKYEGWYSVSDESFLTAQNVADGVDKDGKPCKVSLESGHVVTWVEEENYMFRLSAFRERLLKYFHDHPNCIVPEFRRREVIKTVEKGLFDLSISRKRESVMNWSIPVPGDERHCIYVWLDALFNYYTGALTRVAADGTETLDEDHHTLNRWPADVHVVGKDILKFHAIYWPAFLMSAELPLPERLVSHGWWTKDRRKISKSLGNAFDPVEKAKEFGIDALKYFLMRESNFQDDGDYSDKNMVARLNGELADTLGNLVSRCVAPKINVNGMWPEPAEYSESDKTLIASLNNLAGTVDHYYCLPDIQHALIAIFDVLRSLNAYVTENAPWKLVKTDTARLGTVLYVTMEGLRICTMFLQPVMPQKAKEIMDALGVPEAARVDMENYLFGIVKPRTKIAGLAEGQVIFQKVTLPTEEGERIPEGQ
# Experiment: Leishmania donovani Methionine tRNA synthetase (LdMetRS):v7. Dose response assay
# Assay type: functional
# Design: conc 80 nM, time 150 minutes
smiles,measurement,setting,value
Cc1cc(Nc2ccc(F)c(F)c2)nc(NCCO)n1,PXC50,"BOTTOM -0.152929864, HILLSLOPE 0.883857243, MAX_EFFECT 83.3655706, TOP 93.53791092",5.04
same,PXC50,"BOTTOM -2.585097693, HILLSLOPE 0.96868989, MAX_EFFECT 84.50413223, TOP 95.81491094",4.9
same,PXC50,"BOTTOM -4.028659836, HILLSLOPE 0.891804294, MAX_EFFECT 83.70044053, TOP 100.2402145",4.82
COc1ccc(Oc2nccc3occc23)cc1CN1CCCC1,PXC50,"BOTTOM 5.268776127, HILLSLOPE 1.354854137, MAX_EFFECT 57.61821366, TOP 100.0",4.06
same,PXC50,"BOTTOM -7.168939731, HILLSLOPE 0.901042745, MAX_EFFECT 51.70068027, TOP 100.0",4.08
same,PXC50,"BOTTOM -7.793188509, HILLSLOPE 1.286586052, MAX_EFFECT 52.89855072, TOP 100.0",4.09
O=S(=O)(NCC1CC1)c1cccnc1Nc1cccc(C(F)(F)F)c1,PXC50,MAX_EFFECT 6.072106262,< 4
same,PXC50,MAX_EFFECT 13.21585903,< 4
same,PXC50,MAX_EFFECT 16.32231405,< 4
CNS(=O)(=O)c1cccnc1Nc1cccc(C(F)(F)F)c1,PXC50,MAX_EFFECT 3.524229075,< 4
same,PXC50,MAX_EFFECT 5.165289256,< 4
same,PXC50,MAX_EFFECT 6.451612903,< 4
CCC(C)NC(=O)c1ccc(-c2ccco2)[nH]c1=O (centres undefined),PXC50,MAX_EFFECT 4.72854641,< 4
same,PXC50,MAX_EFFECT 5.442176871,< 4
same,PXC50,MAX_EFFECT 7.971014493,< 4
Cc1ccnc(C2CN(Cc3ccc(-c4ccccc4C(=O)O)o3)C2)n1,PXC50,"BOTTOM 9.249913927, HILLSLOPE 1.102722508, MAX_EFFECT 60.83188908, TOP 100.0",4.12
same,PXC50,"BOTTOM 9.895143899, HILLSLOPE 1.447637201, MAX_EFFECT 79.86111111, TOP 100.0",4.36
same,PXC50,"BOTTOM 14.75237733, HILLSLOPE 1.939721289, MAX_EFFECT 72.48322148, TOP 100.0",4.2
Cn1ncc2c(NCCO)nc(Nc3cccc(C(F)(F)F)c3)nc21,PXC50,MAX_EFFECT 33.39622642,< 4
same,PXC50,MAX_EFFECT 39.26940639,< 4
same,PXC50,MAX_EFFECT 40.60721063,< 4
OCCNc1nccc(Nc2cccc(F)c2)n1,PXC50,MAX_EFFECT 6.168224299,< 4
same,PXC50,MAX_EFFECT 6.404958678,< 4
same,PXC50,MAX_EFFECT 9.691629956,< 4
NCC1Cc2cc(-c3nccc(N4CCC(O)CC4)n3)cc(Cl)c2O1 (centres undefined),PXC50,"BOTTOM 2.296775574, HILLSLOPE 1.512300698, MAX_EFFECT 82.17821782, TOP 96.63760695",4.5
same,PXC50,"BOTTOM 6.226174125, HILLSLOPE 1.41403245, MAX_EFFECT 85.50724638, TOP 100.0",4.49
same,PXC50,"BOTTOM -3.72600926, HILLSLOPE 1.42983, MAX_EFFECT 83.15412186, TOP 100.0",4.35
CNC(=O)CNc1nc(Nc2ccc(F)c(F)c2)nc2c1cnn2C,PXC50,"BOTTOM -2.014141631, HILLSLOPE 0.719425381, MAX_EFFECT 67.11798839, TOP 100.0",4.45
same,PXC50,"BOTTOM -2.647341189, HILLSLOPE 0.864486673, MAX_EFFECT 64.80686695, TOP 100.0",4.36
same,PXC50,"BOTTOM -5.796593818, HILLSLOPE 0.871793388, MAX_EFFECT 66.50831354, TOP 100.0",4.35
Cn1ncc2c(Nc3ccc(F)c(F)c3)nc(NCCO)nc21,PXC50,MAX_EFFECT 4.750593824,< 4
same,PXC50,MAX_EFFECT 5.660377358,< 4
same,PXC50,MAX_EFFECT 14.59227468,< 4
O=C1NCC(c2ccc(F)cc2)Cc2[nH]c(CCN3CCCC3)nc21 (centres undefined),PXC50,"BOTTOM 0.586623965, HILLSLOPE 0.960788857, MAX_EFFECT 61.0738255, TOP 100.0",4.15
same,PXC50,"BOTTOM 2.860481636, HILLSLOPE 1.198642369, MAX_EFFECT 65.27777778, TOP 100.0",4.21
same,PXC50,"BOTTOM -5.455719139, HILLSLOPE 0.971400426, MAX_EFFECT 59.44540728, TOP 100.0",4.18
NS(=O)(=O)c1cccnc1Nc1cc(F)cc(C(F)(F)F)c1,PXC50,MAX_EFFECT 3.956834532,< 4
same,PXC50,MAX_EFFECT 8.551068884,< 4
same,PXC50,MAX_EFFECT 8.583690987,< 4
Cn1ncc2c(NCCn3cnnn3)nc(Nc3ccc(F)c(F)c3)nc21,PXC50,"BOTTOM 0.694813003, HILLSLOPE 0.766193094, MAX_EFFECT 55.16528926, TOP 100.0",4.46
same,PXC50,MAX_EFFECT 43.90715667,< 4
same,PXC50,MAX_EFFECT 44.05286344,< 4
O=S(=O)(NCCSc1nccn1C1CC1)c1ccccc1,PXC50,MAX_EFFECT 2.721088435,< 4
same,PXC50,MAX_EFFECT 2.898550725,< 4
same,PXC50,MAX_EFFECT 8.23117338,< 4
NS(=O)(=O)c1cccnc1Nc1cccc(C(F)(F)F)c1,PXC50,MAX_EFFECT 8.810572687,< 4
same,PXC50,MAX_EFFECT 8.888888889,< 4
same,PXC50,MAX_EFFECT 15.90909091,< 4
Cc1ccc(CSc2nc(N)cc(NCC(=O)N3CCNCC3)n2)cc1,PXC50,"BOTTOM -2.199449509, HILLSLOPE 1.075485519, MAX_EFFECT 68.11594203, TOP 100.0",4.29
same,PXC50,"BOTTOM -2.347869122, HILLSLOPE 1.011463002, MAX_EFFECT 66.66666667, TOP 100.0",4.27
same,PXC50,"BOTTOM -6.039839519, HILLSLOPE 1.064095709, MAX_EFFECT 59.36952715, TOP 57.65563111",4.81
NS(=O)(=O)c1cc(C(=O)O)cnc1Nc1cccc(C(F)(F)F)c1,PXC50,MAX_EFFECT 5.660377358,< 4
same,PXC50,MAX_EFFECT 10.0877193,< 4
same,PXC50,MAX_EFFECT 16.28498728,< 4
